# mHtt clearance – mutant huntingtin protein clearance. inhibition, % at 1.5 µM. HeLa Exon1htt(103Q)mCFP, aggregate imaging; zero = plate's median compound well. AID 853. 47,000 compounds, 0.42% hits;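 active means inhibition of aggregate fluorescence above about 70%, also judged a hit by eye on the cell image, limit read from the data, passing the limit was not always enough; inconclusive means no rule stated for this call; inactive means not judged a hit on image review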;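 further: cells exposed to compound for three days before fixation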
# WNV protease inh – WNV NS2B-NS3 proteinase inhibition | P06935 | WNV NS2B-NS3 protease, fluorogenic substrate Ex360/Em465; stronger effect = lower value | z-score (test concentration not listed) | 65,000 compounds, 0.18% hits | AID 577; in the data active means z-score below about -3
# Target sequence (P06935 1371-1501 limits assumed): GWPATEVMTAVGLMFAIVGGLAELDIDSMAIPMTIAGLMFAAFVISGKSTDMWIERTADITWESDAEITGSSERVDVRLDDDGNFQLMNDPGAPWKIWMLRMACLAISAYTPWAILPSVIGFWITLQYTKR
# Target sequence (P06935 1502-1679 limits assumed): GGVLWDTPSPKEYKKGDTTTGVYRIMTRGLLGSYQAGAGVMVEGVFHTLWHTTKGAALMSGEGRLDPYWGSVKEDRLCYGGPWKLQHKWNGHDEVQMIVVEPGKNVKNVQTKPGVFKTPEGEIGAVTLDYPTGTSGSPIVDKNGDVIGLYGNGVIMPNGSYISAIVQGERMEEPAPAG
# SKBR3 24h inh – SK-BR-3 proliferation inhibitors; SK-BR-3 viability, CellTiter-Glo ATP luminescence, 24 h; stronger effect = lower value; viability, % at 10 µM; 41,000 compounds, 0.47% hits; AID 847;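 active means viability at or below the median of all test compounds minus 3 SD, in both replicates if run twice, cut at about 45% in these data; inconclusive means duplicate replicates that disagree with each other; inactive means viability above that cutoff in every replicate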;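 further: 100% = median untreated cell wells and 0% = median positive control drug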
# * marks the source's active call; other numbers are inactive results; u = inconclusive; x = no result given. Only some compounds are listed: those with a hit (about 0.64% of all), similar ones and a draw of the others.
SMILES,mHtt clearance,WNV protease inh,SKBR3 24h inh
CN1CC2=Cc3ccccc3OC23Oc2ccccc2C=C3C1,-11,-0.56,92
COc1ccc2c(C)cc(N3CCN(c4ccc(F)cc4)CC3)nc2c1,41,x,x
O=C1CN(C(=O)c2ccco2)C(c2ccccc2)c2cc(Cl)ccc2N1 (centres undefined),-6,0.18,73
Cc1ccc(NC(=O)Cn2nnc(C(=O)Nc3ccc(C)c(C)c3)c2N)cc1,83*,-0.6,x
CCOc1cc(N2CCOCC2)c(OCC)cc1NC(=O)c1cc(-c2ccco2)nc2ccccc12,x,-0.36,44*
Cc1ccc(NS(=O)(=O)c2cc(C(=O)O)ccc2Cl)c(C)c1,72*,0.12,96
Cn1c2ccccc2c2nn(-c3ccccc3)c(=O)cc21,x,-3.5*,77
CCOC(=O)c1c(C)n(C)c2ccc(OC)c(NC(=O)CN3CCCCC3)c12,-30,-3.4*,60
Cc1cccc(C)c1NC(=O)CSc1nnc(-c2ccncc2)n1Cc1ccco1,x,2,90
Nc1ccc(S(=O)(=O)Nc2ccccn2)cc1,x,-3.1*,85
COc1ccc(N2CCN(CC(O)COc3ccc4c(c3)CCC4)CC2)cc1 (centres undefined),-31,x,x
CC(C)Oc1ccc(C2/C(=C(/O)c3ccc(F)cc3)C(=O)C(=O)N2CCCN(C)C)cc1 (centres undefined),x,0.86,98
O=C(c1cccnc1)N1CCN(c2c(Cl)cccc2[N+](=O)[O-])CC1,-8,x,x
Cc1cc2ccccc2c(=O)n1CC(=O)NCC(=O)N1CCN(c2ccccc2)CC1,x,-0.22,x
CCOC(=O)c1cccc(NS(=O)(=O)c2ccc(NC(C)=O)cc2)c1,37,x,x
O=C(Nc1nnc(-c2ccccc2)o1)c1nc2ccccc2s1,x,0.59,x
COc1cccc2c1N1C(=O)c3c(C(=O)O)cccc3C1CC2(C)C (centres undefined),-12,-0.84,100
Cc1cc(C(=O)NCCCn2ccnc2)sc1-c1ccccc1,x,-0.19,93
CCOC(=O)c1sc2ncnc(N3CCN(C(=O)OCC)CC3)c2c1C,x,1.5,42*
CC(C)(C)C(=O)Oc1cc(N)n(S(=O)(=O)c2ccc(F)cc2)n1,-9,-1.5,96
CN(C1CCCCC1)S(=O)(=O)c1ccc2c(c1)c(=O)c(C(=O)NCCN1CCCC1)cn2C,x,-2.1,x
O=C(NCc1ccco1)C1CCN(S(=O)(=O)Cc2ccccc2)CC1,20,x,x
Cc1ccccc1C(=O)Nc1nc2n(n1)C(c1ccccc1)CC(=O)N2 (centres undefined),-35,x,x
CCOCCCNC(=O)C(NC(=O)c1ccc(=O)[nH]c1)c1ccccc1 (centres undefined),x,0.67,x
Cc1ccc(-c2noc(CN3C(C)CCCC3C)n2)cc1 (centres undefined),14,-0.07,x
SMILES,mHtt clearance,WNV protease inh,SKBR3 24h inh
C=CCn1c(=O)/c(=C/c2cc(OC)c(OC)c(OC)c2)s/c1=C(/C#N)c1nc2ccccc2n1C,x,1.1,40*
O=C(O)C1Nc2c(O)cccc2C2C=CCC12 (centres undefined),x,-0.32,84
O=C(CN1C(=O)C2C3C=CC(C3)C2C1=O)NCCN1CCCc2ccccc21 (centres undefined),x,-0.64,102
CC(CC1C(C#N)=C(N)SC(N)=C1C#N)c1ccccc1 (centres undefined),-82,-0.41,99
COc1ccc(N=CC2=C(O)CCCC2=O)cc1,-17,-4.2*,x
COc1ccc(CN(C#N)c2nc(SC)nc(N(C)C)n2)cc1,x,0.08,99
NC(=O)C(c1ccc(Cl)cc1)c1ccc(Sc2ccc(Cl)cc2)nn1 (centres undefined),-7,x,x
CCC(C)N=Cc1c(NCc2ccco2)nc2c(C)cccn2c1=O (centres undefined),-1,x,x
Cc1c(N=C2NC(=O)C(CC(=O)Nc3ccc(Cl)cc3)S2)c(=O)n(-c2ccccc2)n1C (centres undefined),70*,1.2,102
COc1ccc(N=CC2=C(O)CC(C)(C)CC2=O)cc1,3,0.55,98
O=S(=O)(c1ccc(F)cc1)N(CCO)CC(O)Cn1c2ccccc2c2ccccc21 (centres undefined),-6,-4.1*,u
CC1CCN(C(=O)c2cc3ccccc3o2)CC1,46,-0.51,80
CCc1nc(SCc2cc(Cl)ccc2OC)n[nH]1,41,0.06,81
Cc1ccc(Nc2nc(C(=O)N3CCC(C(=O)NCCN4CCOCC4)CC3)cs2)cc1,74*,0.58,115
Cc1ccc(S(=O)(=O)n2nc(OC(=O)C3CCCCC3)cc2N)cc1,x,0.97,76
Cn1cc(C(=O)NCN2CCCCC2)c2ccccc21,x,-6.6*,82
Cc1cccc(OCC(=O)Nc2cc(C)c(C)cc2O)c1,26,0.48,84
O=C1c2cnc3nc(SCc4ccc(Cl)cc4)nn3c2CC2c3ccccc3CCN12 (centres undefined),0,x,x
CCOC(=O)N=S(=O)(Oc1ccc([N+](=O)[O-])cc1)c1ccccc1 (centres undefined),78*,x,x
COC(=O)c1cccc(CSc2nnc(C)s2)c1,25,0.8,92
c1cncc(-c2cccnc2)c1,-30,-1.1,120
COC(=O)c1ccccc1NC(=O)C1CCN(C(=O)c2cc(OC)c(OC)c(OC)c2)CC1,x,x,86
CC1=CC(C)(C)Nc2ccc(OC(=O)c3ccco3)cc21,x,2,14*
N#Cc1c(Cl)nc(SCc2ccccc2)nc1-c1ccccc1,2,x,x
Cc1cc(C)nc(N2CCCC(C(=O)NCC(c3ccccc3)c3ccccc3)C2)n1 (centres undefined),88*,x,x
SMILES,mHtt clearance,WNV protease inh,SKBR3 24h inh
Nc1c(C(=O)NCc2ccco2)nnn1Cc1ccccc1,x,0.37,x
COC(=O)c1ccc(N(C(=O)c2ccco2)C(C(=O)NC2CCCC2)c2ccco2)cc1 (centres undefined),31,x,x
COc1ccc(NS(=O)(=O)c2ccc(OC)c3ccccc23)cn1,x,-0.21,93
O=c1cc(-c2c(F)c(F)c(F)c(F)c2F)oc2c(F)c(F)c(F)c(F)c12,x,-0.49,34*
COc1ccc(Nc2cc(C)nc3ncnn23)c(OC)c1,24,0.48,x
Cc1cccc(-n2nc3c(c2NC(=O)CCC2CCCCC2)CS(=O)C3)c1C (centres undefined),x,-0.33,x
CCCCNC(=O)C1CC(c2c(Cl)cccc2Cl)=NO1 (centres undefined),13,x,x
CCCc1cc(C(=O)Nc2sc(C)c(CC)c2C#N)no1,x,0.33,x
CC1=CCC(Cc2nc3ccccc3o2)C1(C)C (centres undefined),77*,-0.48,91
Clc1ccc(C2C3=C(Nc4ncnn42)c2ccccc2CC3)cc1 (centres undefined),-6,x,x
O=C(Nc1ccc(Cl)cc1)N(Cc1cccnc1)Cc1ccco1,x,-1.2,x
CCN(CC)CCn1c(NCc2ccc(OC)cc2)nc2ccccc21,86*,1.3,79
COc1ccc2c(C)cc(N3CCOCC3)nc2c1,73*,x,x
CCc1nnc(NC(=O)c2cccc(C(=O)Nc3nnc(CC)s3)n2)s1,x,1.7,42*
CCC(=O)Nc1ccc(OC)cc1OC,42,-0.67,92
COc1ccc(CNC(=O)C(c2ccco2)N(C(=O)c2csnn2)c2cccc(C)c2C)cc1 (centres undefined),-52,x,x
Cc1c(NC(=O)Nc2ccc(Cl)cc2)c(=O)n(-c2ccccc2)n1C,x,0.02,x
